Experimental data from the supplement of paper PMC11732987, “Enantioselective OTUD7B fragment discovery through chemoproteomics screening and high-throughput optimisation” (Communications Chemistry, 2025).

Columns and labels:
Assay in all cases: log2 ratio of Biotin-Ahx-Ub-VS probe labelling (fragment/DMSO); higher = less target engagement (more negative = stronger competition), active = hit call of the paper (q ≤ 0.05, log2 ratio ≤ -1)
Details in all cases: compound concentration: 200 uM; treatment time: 3 h
ALG13 = target: T1, ALG13 (UniProt Q9NP73)
T1 sequence (whole entry): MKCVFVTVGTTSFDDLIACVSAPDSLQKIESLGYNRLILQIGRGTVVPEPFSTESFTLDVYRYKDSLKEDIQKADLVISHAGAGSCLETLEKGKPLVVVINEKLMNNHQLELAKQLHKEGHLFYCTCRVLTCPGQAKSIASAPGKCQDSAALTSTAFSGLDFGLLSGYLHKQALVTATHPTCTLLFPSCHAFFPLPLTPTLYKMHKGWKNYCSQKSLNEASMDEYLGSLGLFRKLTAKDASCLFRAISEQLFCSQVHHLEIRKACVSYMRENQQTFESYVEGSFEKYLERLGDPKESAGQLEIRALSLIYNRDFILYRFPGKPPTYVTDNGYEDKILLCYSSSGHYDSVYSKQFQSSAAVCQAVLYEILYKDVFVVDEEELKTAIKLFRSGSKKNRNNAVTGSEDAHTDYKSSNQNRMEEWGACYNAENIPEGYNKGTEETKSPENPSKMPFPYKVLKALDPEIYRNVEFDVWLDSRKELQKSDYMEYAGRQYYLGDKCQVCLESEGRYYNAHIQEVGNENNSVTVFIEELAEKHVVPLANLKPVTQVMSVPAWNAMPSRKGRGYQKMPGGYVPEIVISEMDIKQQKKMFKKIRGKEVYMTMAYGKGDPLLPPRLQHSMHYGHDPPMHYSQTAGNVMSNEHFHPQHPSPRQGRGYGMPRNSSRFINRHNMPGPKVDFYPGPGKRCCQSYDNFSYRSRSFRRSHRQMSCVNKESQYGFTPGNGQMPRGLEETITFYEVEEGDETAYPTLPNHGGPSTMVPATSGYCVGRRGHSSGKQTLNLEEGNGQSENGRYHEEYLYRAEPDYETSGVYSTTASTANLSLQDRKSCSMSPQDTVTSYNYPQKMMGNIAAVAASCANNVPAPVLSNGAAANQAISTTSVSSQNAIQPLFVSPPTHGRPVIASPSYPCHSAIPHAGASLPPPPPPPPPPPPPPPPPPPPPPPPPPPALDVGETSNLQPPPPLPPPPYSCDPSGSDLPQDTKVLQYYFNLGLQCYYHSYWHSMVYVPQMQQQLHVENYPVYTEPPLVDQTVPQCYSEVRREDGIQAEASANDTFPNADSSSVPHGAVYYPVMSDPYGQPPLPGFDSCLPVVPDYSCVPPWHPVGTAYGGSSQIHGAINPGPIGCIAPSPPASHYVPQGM
Outline: (§1)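 Average log2 ratios of fragment over vehicle were obtained by unpaired t-test from global-median-normalised Spectronaut label-free quantities. Proteins with ≥2 unique peptides were included. HEK293T lysate (495 µg per sample) was treated in triplicate with fragment at 200 µM or vehicle for 3 h, then with Biotin-Ahx-Ub-VS at 0.5 µM final for 1 h, and labelled DUBs were NeutrAvidin-enriched and run by diaPASEF LC-MS/MS.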

ATXN3 = ATXN3 (UniProt P54252)
Sequence of ATXN3 (P54252 whole entry): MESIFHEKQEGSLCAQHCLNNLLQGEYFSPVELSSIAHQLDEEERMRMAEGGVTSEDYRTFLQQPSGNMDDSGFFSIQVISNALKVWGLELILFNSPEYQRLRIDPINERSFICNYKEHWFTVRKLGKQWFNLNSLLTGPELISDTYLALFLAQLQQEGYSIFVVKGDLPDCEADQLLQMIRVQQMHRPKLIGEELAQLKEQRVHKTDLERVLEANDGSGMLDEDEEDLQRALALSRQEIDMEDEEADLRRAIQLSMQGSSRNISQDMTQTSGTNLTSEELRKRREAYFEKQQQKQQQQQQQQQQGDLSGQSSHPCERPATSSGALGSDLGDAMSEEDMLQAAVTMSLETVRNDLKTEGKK
Outline: as §1

BAP1 = target: T2, BAP1 (UniProt Q92560)
T2 sequence (whole entry): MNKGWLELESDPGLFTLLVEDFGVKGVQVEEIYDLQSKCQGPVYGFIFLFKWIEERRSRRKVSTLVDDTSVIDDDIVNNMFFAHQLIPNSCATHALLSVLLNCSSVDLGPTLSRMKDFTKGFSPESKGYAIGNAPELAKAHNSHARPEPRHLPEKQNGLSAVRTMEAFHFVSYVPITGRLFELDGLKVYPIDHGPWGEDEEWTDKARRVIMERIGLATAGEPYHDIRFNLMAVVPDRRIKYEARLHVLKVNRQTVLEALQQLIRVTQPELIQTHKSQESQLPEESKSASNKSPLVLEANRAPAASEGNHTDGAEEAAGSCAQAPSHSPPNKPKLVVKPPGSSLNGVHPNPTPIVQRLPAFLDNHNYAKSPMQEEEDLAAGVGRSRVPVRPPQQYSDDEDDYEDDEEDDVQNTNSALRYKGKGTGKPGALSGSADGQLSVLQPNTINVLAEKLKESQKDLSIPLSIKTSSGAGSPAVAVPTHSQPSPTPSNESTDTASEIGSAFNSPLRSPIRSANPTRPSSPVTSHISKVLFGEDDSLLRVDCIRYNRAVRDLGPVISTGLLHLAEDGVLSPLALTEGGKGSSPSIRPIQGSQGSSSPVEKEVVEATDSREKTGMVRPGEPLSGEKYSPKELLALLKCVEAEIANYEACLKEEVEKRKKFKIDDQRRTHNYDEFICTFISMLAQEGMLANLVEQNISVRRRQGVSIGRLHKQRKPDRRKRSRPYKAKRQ
Outline: as §1

EIF3F = EIF3F (UniProt O00303)
Sequence of EIF3F (O00303 whole entry): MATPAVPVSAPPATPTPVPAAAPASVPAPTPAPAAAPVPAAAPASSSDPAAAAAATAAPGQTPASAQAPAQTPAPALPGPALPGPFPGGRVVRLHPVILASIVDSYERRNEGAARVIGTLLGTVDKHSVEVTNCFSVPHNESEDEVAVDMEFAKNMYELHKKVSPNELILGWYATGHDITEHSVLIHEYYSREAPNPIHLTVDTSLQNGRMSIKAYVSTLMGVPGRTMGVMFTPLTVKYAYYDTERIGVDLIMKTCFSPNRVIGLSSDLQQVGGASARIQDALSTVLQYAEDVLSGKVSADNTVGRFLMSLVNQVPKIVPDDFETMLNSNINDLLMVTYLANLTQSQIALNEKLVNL
Outline: as §1

EIF3H = EIF3H (UniProt O15372)
Sequence of EIF3H (O15372 whole entry): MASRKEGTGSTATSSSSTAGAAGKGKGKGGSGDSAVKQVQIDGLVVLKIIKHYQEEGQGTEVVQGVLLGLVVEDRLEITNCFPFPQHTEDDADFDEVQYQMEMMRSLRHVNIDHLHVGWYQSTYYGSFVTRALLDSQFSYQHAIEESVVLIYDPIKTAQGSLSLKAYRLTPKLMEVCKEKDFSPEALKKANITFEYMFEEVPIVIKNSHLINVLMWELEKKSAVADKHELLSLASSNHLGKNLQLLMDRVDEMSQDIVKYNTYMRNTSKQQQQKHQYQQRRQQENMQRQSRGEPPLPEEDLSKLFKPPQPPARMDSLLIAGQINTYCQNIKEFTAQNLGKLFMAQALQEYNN
Outline: as §1

FAM105A = target: T3, FAM105A (UniProt Q9NUU6)
T3 sequence (whole entry): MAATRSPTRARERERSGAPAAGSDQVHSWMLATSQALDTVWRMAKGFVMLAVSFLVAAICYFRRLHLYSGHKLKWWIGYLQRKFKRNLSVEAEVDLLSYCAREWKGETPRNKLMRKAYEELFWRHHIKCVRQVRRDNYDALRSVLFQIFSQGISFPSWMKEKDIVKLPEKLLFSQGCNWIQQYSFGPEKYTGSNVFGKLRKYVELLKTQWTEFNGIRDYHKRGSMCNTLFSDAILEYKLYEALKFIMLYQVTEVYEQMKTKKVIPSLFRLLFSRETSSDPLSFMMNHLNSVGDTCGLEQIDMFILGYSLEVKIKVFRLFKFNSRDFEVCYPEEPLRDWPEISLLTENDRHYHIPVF
Outline: as §1

OTUB1 = OTUB1 (UniProt Q96FW1)
Sequence of OTUB1 (Q96FW1 whole entry): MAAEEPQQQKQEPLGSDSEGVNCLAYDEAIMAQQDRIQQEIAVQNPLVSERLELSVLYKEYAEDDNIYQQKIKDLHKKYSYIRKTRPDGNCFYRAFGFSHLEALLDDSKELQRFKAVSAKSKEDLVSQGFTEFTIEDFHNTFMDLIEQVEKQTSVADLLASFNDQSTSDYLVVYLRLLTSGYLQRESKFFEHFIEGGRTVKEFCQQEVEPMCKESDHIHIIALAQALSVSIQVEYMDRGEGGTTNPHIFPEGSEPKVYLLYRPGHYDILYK
Outline: as §1

OTUD4 = target: T4, OTUD4 (UniProt Q01804)
T4 sequence (whole entry): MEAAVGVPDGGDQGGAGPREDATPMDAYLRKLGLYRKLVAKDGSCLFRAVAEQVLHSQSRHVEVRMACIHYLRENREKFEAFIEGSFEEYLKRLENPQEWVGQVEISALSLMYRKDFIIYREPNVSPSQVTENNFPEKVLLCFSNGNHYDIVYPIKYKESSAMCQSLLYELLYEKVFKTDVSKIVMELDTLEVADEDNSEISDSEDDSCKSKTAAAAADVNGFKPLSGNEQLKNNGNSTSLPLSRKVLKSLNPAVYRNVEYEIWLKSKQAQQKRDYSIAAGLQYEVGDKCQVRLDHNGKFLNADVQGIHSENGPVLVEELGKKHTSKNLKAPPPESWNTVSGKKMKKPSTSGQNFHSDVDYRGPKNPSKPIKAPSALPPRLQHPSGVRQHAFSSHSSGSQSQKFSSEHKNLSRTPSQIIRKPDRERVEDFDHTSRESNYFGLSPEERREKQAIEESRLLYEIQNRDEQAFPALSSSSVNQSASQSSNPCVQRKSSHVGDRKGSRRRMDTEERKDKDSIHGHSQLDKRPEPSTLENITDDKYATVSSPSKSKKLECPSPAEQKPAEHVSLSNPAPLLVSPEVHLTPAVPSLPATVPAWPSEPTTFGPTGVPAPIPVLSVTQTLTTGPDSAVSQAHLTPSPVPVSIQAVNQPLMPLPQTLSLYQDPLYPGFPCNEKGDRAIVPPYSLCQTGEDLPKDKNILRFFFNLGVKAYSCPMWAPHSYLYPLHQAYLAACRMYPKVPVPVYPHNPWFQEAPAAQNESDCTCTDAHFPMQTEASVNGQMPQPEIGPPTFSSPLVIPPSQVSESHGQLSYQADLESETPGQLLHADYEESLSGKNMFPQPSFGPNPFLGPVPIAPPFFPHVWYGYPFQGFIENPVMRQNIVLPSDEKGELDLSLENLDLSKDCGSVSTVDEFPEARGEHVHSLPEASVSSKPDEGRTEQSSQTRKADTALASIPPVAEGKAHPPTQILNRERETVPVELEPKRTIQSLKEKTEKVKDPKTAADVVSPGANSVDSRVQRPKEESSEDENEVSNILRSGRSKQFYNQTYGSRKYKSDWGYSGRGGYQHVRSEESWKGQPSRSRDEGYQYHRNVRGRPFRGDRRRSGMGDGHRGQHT
Outline: as §1

OTUD5 = target: T5, OTUD5 (UniProt Q96G74)
T5 sequence (whole entry): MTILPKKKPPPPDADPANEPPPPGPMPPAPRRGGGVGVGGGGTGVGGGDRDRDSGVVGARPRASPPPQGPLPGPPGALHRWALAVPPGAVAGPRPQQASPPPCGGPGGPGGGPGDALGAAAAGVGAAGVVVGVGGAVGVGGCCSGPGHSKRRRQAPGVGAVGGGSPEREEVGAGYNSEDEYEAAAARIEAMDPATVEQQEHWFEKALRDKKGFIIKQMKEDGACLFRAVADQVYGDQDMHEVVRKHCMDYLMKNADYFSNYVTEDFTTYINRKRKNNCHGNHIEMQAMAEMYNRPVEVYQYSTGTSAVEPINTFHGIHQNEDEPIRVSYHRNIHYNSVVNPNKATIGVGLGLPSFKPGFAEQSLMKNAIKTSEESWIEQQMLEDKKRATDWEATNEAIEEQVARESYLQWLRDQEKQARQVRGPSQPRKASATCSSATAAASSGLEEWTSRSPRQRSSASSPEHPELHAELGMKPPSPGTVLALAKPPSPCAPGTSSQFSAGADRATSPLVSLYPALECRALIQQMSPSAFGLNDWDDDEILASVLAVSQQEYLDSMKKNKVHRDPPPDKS
Outline: as §1

Measured: log2 ratio of Biotin-Ahx-Ub-VS probe labelling

Cc1n[nH]c2c1CN(C(=O)CCl)CC2
inactive: ALG13 0.0341 | ATXN3 -0.888 | BAP1 -1.1 | EIF3F -0.389 | EIF3H 0.366 | FAM105A 0.0256 | OTUB1 -0.0671 | OTUD4 -0.753
active: OTUD5 -1.05
